Test results published in the supplement of paper PMC10849652.
Targets with a hit are over-represented here; the source holds about 8,800 in all. About 0.5% of all pairs of compound and target were hits.

Assays:
Test in all cases: log2 fold change, soluble protein after heating vs DMSO (PISA); higher = thermal stabilisation; K562 lysate, 10 uM; active = over 0.2 and 3.5 SD of the protein, either way, in both replicates (recomputed)
ibrutinib = compound: C=CC(=O)N1CCC[C@@H](n2nc(-c3ccc(Oc4ccccc4)cc3)c3c(N)ncnc32)C1 [ibrutinib]
How it was run: (§1)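 Soluble protein was defined as the supernatant remaining after 21,000xg for 90 min, following pooling of heated aliquots and adjustment to 0.5% NP-40 at 4°C. Before that, crude K562 extract at 1 mg/mL protein in PBS pH 7.4 with 1 mM MgCl2 was treated with 10 μM compound for 30 min and heated for 3 min across 48°C-58°C. Quantification used TMTpro 16plex LC-MS/MS with channel sums equalised, and values are log-two fold changes in thermal stability relative to solvent controls from duplicates.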

[1] = compound: CC(=O)c1cnc2ccc(-c3cc(Cl)c(O)c(Cl)c3)nc2c1N[C@H]1CC[C@H](CN(C)C)CC1
How it was run: as §1

ralimetinib = compound: CC(C)(C)Cn1c(N)nc2ccc(-c3[nH]c(C(C)(C)C)nc3-c3ccc(F)cc3)nc21 [ralimetinib]
How it was run: as §1

[2] = compound: CC(C)(O)CC(=O)NCCn1ccc2ncnc(Nc3ccc(Oc4cccc(C(F)(F)F)c4)c(Cl)c3)c21
How it was run: as §1

[3] = compound: CC(C)C1=C2N=C(C=C(N2N=C1)NCC3=CC=CC=C3)NCCCCCCN
How it was run: as §1

[4] = compound: CC1=C(C(CC(=O)N1)C2=CC=C(C=C2)C(F)(F)F)C(=O)NC3=C(C=C4C(=C3)C=NN4)F
How it was run: as §1

[5] = compound: CC1=C(C2=C(C=C1)C(=O)C3=CC=CC=C3N2CCCN)C
How it was run: as §1

[6] = compound: CC1=C(C=C(C=C1)NC(=O)C2=CC(=CC=C2)C(C)(C)C#N)NC3=CC4=C(C=C3)N=CN(C4=O)C
How it was run: as §1

[7] = compound: CC1=C(C=C(C=C1)NC(=O)C2=CC(=CC=C2)N(C)C)NC(=O)C3=CC=C(C=C3)O
How it was run: as §1

[8] = compound: CC1=CC=C(C=C1)SC2=C3C=C(SC3=CN=C2)C(=O)N
How it was run: as §1

vemurafenib = compound: CCCS(=O)(=O)Nc1ccc(F)c(C(=O)c2c[nH]c3ncc(-c4ccc(Cl)cc4)cc23)c1F [vemurafenib]
How it was run: as §1

[9] = compound: CCCS(=O)(=O)Nc1ccc(F)c(C(=O)c2c[nH]c3ncc(Cl)cc23)c1F
How it was run: as §1

barasertib = compound: CCN(CCCOc1ccc2c(Nc3cc(CC(=O)Nc4cccc(F)c4)[nH]n3)ncnc2c1)CCOP(=O)(O)O [barasertib]
How it was run: as §1

[10] = compound: CC[C@@H]1C(=O)N(C)c2cnc(Nc3ccc(C(=O)NC4CCN(C)CC4)cc3OC)nc2N1C1CCCC1
How it was run: as §1

volasertib = compound: CC[C@@H]1C(=O)N(C)c2cnc(Nc3ccc(C(=O)N[C@H]4CC[C@H](N5CCN(CC6CC6)CC5)CC4)cc3OC)nc2N1C(C)C [volasertib]
How it was run: as §1

[11] = compound: CCn1c(C(=O)N(C2CC2)C2CC2)cc2c3c(ncn3C)c(Nc3cc(C)n(C)n3)nc21
How it was run: as §1

[12] = compound: CCn1cc(-c2ccnc3[nH]c(-c4cccc(CN(C)C)c4)cc23)c(-c2ccc(NC(=O)N(C)C)cc2)n1
How it was run: as §1

[13] = compound: CN1CCC(CNc2ccc3ncc(-c4cccc(OC(F)(F)F)c4)n3n2)CC1
How it was run: as §1

saracatinib = compound: CN1CCN(CCOc2cc(OC3CCOCC3)c3c(Nc4c(Cl)ccc5c4OCO5)ncnc3c2)CC1 [saracatinib]
How it was run: as §1

sotrastaurin = compound: CN1CCN(c2nc(C3=C(c4c[nH]c5ccccc45)C(=O)NC3=O)c3ccccc3n2)CC1 [sotrastaurin]
How it was run: as §1

Measured: log2 fold change

MPP1 (UniProt Q00013)
Sequence of UniProt Q00013 (Q00013 whole entry, looked up): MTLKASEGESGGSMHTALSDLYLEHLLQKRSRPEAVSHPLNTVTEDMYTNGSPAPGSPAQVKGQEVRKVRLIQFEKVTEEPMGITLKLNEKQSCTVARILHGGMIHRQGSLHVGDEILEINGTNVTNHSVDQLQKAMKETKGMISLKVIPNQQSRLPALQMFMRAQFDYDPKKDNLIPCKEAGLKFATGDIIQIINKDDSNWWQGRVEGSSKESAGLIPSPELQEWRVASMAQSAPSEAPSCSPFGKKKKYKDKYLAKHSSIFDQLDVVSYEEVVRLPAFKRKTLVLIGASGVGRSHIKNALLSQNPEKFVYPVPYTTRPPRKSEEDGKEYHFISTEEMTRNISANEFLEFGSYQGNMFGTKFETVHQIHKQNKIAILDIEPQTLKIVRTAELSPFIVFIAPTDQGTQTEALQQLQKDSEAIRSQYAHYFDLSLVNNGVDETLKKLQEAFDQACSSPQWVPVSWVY
inactive: ibrutinib 0.035 | [1] 0.011 | ralimetinib -0.01 | [2] -0.002 | [3] 0.02 | [4] -0.019 | [5] 0.018 | [6] 0.022 | [7] 0.012 | [8] -0.004 | vemurafenib 0.014 | [9] -0.005 | barasertib -0.014 | [10] 0.001 | volasertib -0.029 | [11] -0.011 | [12] -0.008 | [13] -0.034 | saracatinib -0.001 | sotrastaurin -0.007

LAP3 (UniProt P28838)
Sequence of UniProt P28838 (P28838 whole entry, looked up): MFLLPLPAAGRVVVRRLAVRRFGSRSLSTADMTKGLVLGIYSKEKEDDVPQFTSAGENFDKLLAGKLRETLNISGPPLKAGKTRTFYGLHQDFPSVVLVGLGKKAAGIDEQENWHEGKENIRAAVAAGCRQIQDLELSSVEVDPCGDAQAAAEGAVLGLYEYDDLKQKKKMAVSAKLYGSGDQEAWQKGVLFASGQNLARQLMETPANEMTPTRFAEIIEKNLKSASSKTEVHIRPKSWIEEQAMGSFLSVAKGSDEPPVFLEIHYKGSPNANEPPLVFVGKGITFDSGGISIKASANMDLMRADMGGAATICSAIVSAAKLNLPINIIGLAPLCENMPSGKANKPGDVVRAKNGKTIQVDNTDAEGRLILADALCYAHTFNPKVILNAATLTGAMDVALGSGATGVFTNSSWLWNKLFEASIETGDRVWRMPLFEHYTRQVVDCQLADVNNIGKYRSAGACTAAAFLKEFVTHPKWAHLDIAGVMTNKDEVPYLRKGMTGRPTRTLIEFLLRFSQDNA
active: [12] -0.495 | [13] 0.36
inactive: ibrutinib 0.043 | [1] -0.03 | ralimetinib -0.05 | [2] -0.103 | [3] 0 | [4] -0.024 | [5] -0.042 | [6] 0.117 | [7] -0.009 | [8] -0.018 | vemurafenib 0.107 | [9] 0.024 | barasertib -0.002 | [10] 0.195 | volasertib 0.054 | [11] -0.095 | saracatinib 0.082 | sotrastaurin 0.042

MAPK1 (UniProt P28482)
Sequence of UniProt P28482 (P28482 whole entry, looked up): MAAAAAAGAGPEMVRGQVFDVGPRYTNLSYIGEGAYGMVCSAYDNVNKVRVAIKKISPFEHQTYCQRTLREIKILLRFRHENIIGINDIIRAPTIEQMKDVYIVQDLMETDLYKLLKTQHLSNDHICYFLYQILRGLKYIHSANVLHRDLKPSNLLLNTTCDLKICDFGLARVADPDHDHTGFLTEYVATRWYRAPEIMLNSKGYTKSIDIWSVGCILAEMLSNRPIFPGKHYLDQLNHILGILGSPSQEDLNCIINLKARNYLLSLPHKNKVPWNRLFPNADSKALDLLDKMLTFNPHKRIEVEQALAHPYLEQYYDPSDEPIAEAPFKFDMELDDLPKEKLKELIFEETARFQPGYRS
inactive: ibrutinib 0.001 | [1] 0 | ralimetinib -0.066 | [2] 0.012 | [3] -0.029 | [4] -0.022 | [5] 0.023 | [6] -0.039 | [7] -0.03 | [8] 0.003 | vemurafenib -0.022 | [9] -0.072 | barasertib -0.015 | [10] -0.013 | volasertib -0.009 | [11] 0.004 | [12] 0.004 | [13] -0.023 | saracatinib 0.002 | sotrastaurin -0.007

LAGE3 (UniProt Q14657)
Sequence of UniProt Q14657 (Q14657 whole entry, looked up): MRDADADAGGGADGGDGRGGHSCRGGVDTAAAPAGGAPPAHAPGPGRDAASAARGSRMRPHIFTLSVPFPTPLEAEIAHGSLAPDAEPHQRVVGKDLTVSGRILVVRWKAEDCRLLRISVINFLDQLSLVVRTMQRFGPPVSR
inactive: ibrutinib 0.047 | [1] 0.002 | ralimetinib 0.012 | [2] 0 | [3] -0.004 | [4] -0.147 | [5] -0.098 | [6] -0.002 | [7] 0.031 | [8] 0.046 | vemurafenib 0.016 | [9] 0.004 | barasertib 0.128 | [10] -0.032 | volasertib 0.005 | [11] 0.058 | [12] -0.024 | [13] -0.003 | saracatinib 0.019 | sotrastaurin -0.024

MAP11 (UniProt Q8WVR3)
Sequence of UniProt Q8WVR3 (Q8WVR3 whole entry, looked up): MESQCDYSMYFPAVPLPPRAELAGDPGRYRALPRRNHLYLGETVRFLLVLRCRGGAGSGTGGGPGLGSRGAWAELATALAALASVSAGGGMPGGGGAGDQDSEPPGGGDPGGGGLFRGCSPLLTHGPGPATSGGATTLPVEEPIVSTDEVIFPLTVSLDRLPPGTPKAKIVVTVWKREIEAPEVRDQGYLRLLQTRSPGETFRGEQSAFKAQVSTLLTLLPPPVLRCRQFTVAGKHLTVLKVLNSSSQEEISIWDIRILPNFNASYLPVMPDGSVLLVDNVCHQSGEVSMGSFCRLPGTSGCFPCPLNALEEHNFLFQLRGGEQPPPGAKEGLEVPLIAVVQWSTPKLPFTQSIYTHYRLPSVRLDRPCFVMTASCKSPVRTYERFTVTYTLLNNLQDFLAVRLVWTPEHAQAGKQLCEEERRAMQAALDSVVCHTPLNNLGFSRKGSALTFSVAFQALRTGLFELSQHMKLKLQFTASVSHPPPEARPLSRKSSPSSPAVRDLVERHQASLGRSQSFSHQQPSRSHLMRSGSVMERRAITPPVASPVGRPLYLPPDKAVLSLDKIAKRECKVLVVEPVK
inactive: ibrutinib 0.064 | [1] 0.072 | ralimetinib 0.037 | [2] -0.008 | [3] -0.005 | [4] 0.105 | [5] -0.063 | [6] 0.014 | [7] -0.031 | [8] 0.078 | vemurafenib -0.032 | [9] 0.044 | barasertib 0.07 | [10] 0.129 | volasertib -0.079 | [11] 0.086 | [12] 0.049 | [13] 0.06 | saracatinib 0.033 | sotrastaurin -0.039

LYN (UniProt P07948)
Sequence of UniProt P07948 (P07948 whole entry, looked up): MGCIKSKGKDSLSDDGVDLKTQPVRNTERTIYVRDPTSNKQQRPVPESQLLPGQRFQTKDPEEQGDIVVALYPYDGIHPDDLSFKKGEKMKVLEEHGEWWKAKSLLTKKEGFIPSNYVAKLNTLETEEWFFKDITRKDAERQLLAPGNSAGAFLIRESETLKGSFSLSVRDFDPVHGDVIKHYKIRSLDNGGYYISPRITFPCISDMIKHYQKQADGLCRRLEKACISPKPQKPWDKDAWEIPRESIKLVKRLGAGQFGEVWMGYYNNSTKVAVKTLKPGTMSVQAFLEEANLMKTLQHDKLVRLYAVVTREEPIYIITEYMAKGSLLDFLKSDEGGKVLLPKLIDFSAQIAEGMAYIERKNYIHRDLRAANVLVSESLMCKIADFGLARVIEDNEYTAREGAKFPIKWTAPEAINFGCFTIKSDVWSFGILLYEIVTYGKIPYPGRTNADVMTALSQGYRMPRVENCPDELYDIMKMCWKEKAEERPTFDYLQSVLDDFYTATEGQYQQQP
active: ibrutinib 1.15
inactive: [1] 0.141 | ralimetinib -0.068 | [2] 0.068 | [3] 0 | [4] 0.003 | [5] -0.043 | [6] 0.479 | [7] 0.007 | [8] -0.126 | vemurafenib 0.285 | [9] 0.05 | barasertib 0.258 | [10] -0.067 | volasertib -0.134 | [11] 0.004 | [12] -0.012 | [13] 0.233 | saracatinib 0.605 | sotrastaurin -0.045

MAP2K4 isoform 2 (UniProt P45985)
Sequence of UniProt P45985 (P45985 whole entry, looked up): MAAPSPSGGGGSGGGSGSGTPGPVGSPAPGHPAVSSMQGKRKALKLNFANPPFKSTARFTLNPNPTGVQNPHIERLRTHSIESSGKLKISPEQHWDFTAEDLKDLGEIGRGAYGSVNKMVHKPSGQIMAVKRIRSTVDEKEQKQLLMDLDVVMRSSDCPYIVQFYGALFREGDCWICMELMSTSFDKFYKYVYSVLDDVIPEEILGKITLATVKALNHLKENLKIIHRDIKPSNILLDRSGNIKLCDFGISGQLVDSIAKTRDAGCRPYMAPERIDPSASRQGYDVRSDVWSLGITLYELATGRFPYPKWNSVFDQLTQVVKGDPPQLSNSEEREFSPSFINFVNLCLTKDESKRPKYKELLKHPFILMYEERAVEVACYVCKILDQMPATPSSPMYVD
inactive: ibrutinib 0.051 | [1] 0.316 | ralimetinib -0.029 | [2] -0.015 | [3] 0.042 | [4] -0.008 | [5] 0.006 | [6] -0.055 | [7] 0.033 | [8] -0.045 | [9] 0.243 | barasertib 0.09 | [10] -0.127 | volasertib -0.01 | [11] 0.04 | [13] -0.063 | saracatinib -0.063 | sotrastaurin 0.002
active: vemurafenib 0.601 | [12] 0.936

MLLT11 (UniProt Q13015)
Sequence of UniProt Q13015 (Q13015 whole entry, looked up): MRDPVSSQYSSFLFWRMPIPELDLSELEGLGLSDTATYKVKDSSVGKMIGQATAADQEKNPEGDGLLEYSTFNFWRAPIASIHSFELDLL
inactive: ibrutinib -0.057 | [1] 0.077 | ralimetinib 0.032 | [2] -0.116 | [3] 0.164 | [4] 0.174 | [5] -0.037 | [6] 0.326 | [7] -0.008 | [8] 0.055 | vemurafenib -0.054 | [9] -0.048 | barasertib 0.143 | [10] -0.199 | volasertib 0.1 | [11] 0.05 | [12] -0.01 | [13] -0.049 | saracatinib 0.118 | sotrastaurin -0.04
